# Test results taken from PubChem BioAssay (NCATS).
# Results filed as inconclusive are left out. The source made the active and inactive calls. The call rests on the fitted dose curve; in most records, active means well fitted cell-killing curve with a large enough effect; inconclusive means small, poorly fitted or top-dose-only effect, or effect the other way; inactive means flat fitted curve, though single readings scatter.
# Tested on: JEG-3
# Test: Primary qHTS to identify gynecologic anti-cancer compounds using libraries of approved drugs and bioactive compounds (AID 1345084); further: nearly all actives have a fitted effect of over 55% in size
# Conditions: Gynecologic cancer cell panel viability, ATPlite luminescence, 48 h; series mostly up to 57.5 µM; activity change, negative = cytotoxicity: at the top concentration
# In short: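 ATP-based viability (ATPlite), 1,000 cells/well, 16 h pre-incubation, 48 h compound at 37 C, 5% CO2, 15 min RT before read.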
# On the % scale 0 is the no-effect control and ±100 the full control effect.
row,Compound,"activity change, negative = cytotoxicity"
1,CC1NC(=O)C(Cc2c[nH]c3ccccc23)NC1=O (stereo unspecified),3.31% (inactive)
2,CC(=O)c1c(O)cc2cccc3c2c1CC(C)(O)O3 (stereo unspecified),-2.82% (inactive)
3,CC(C#N)C(C)O[C@@H]1O[C@H](CO)[C@@H](O)[C@H](O)[C@H]1O (stereo partly specified),4.45% (inactive)
4,CC(C)C(=O)O[C@@H]1[C@@H](O)[C@@H](O[C@H]2O[C@H](CO)[C@@H](O)[C@H](O)[C@H]2O)O[C@H](CO)[C@H]1O,0.359% [at 25.3 µM] (inactive)
5,COc1ccccc1CC(C(=O)O)N(C)C(=O)c1ccccc1 (stereo unspecified),4.08% [at 38.5 µM] (inactive)
6,C/C(=C/CO)CC[C@@H]1[C@@]2(C)CCC[C@](C)(C(=O)O)C2CC[C@@]1(C)O (stereo partly specified),11.8% [at 38.5 µM] (inactive)
7,COc1cc(C(O)C(CO)Oc2ccc(CCCO[C@@H]3O[C@@H](C)[C@H](O)[C@@H](O)[C@H]3O)cc2OC)ccc1O (stereo partly specified),5.64% [at 25.3 µM] (inactive)
8,C[C@@H]1O[C@@H](O[C@H]2[C@H](O[C@H]3[C@H](O[C@H]4CC[C@@]5(C)C(CC[C@]6(C)C5CC=C5[C@@H]7CC(C)(C(=O)O)C[C@@H](O)[C@]7(C)CC[C@]56C)[C@@]4(C)CO)O[C@H](C(=O)O)[C@@H](O)[C@@H]3O)O[C@H](CO)[C@H](O)[C@@H]2O)[C@H](O)[C@H](O)[C@H]1O (stereo partly specified),-9.71% [at 11.6 µM] (inactive)
9,CC(=O)O[C@H]1[C@H](Oc2ccccc2COC(=O)C2(O)C=CCCC2=O)O[C@H](CO)[C@@H](O)[C@@H]1O (stereo partly specified),9.14% [at 25.3 µM] (inactive)
10,NC(=O)[C@H]1CCCCc2c1[nH]c1ccc(Cl)cc21,-10.7% [at 25.3 µM] (inactive)
11,COc1ccc(/C=C/C(=O)O[C@H]2[C@@H]3C=CO[C@@H](O[C@@H]4O[C@H](CO)[C@@H](O)[C@H](O)[C@H]4O)[C@@H]3[C@@]3(CO)O[C@@H]23)cc1O,-1.71% [at 25.3 µM] (inactive)
